Screening results deposited in PubChem by Broad Institute.
A selection follows.
aSyn UTR act = Activators via SNCA 5'UTR binding, MLPCN | alpha-synuclein 5'UTR reporter, activators screen | activity score, % (tested at 7.5 µM), hits read low | 300,000 tested, 7.1% active | AID 1814; in the data active = activity score below about -60%
* marks the source's active call; other numbers are inactive results.

SMILES	aSyn UTR act
O=C(Nc1cccc(-c2nnc(-c3ccccc3)o2)c1)C1CCCCC1	-105*
CC(=O)Nc1ccc(-c2csc(-c3cccnc3)n2)cc1	-112*
Cc1c(Cc2ccc3c(c2)OCO3)sc(NC(=O)c2ccc3ccccc3c2)c1C(N)=O	-80*
CCOc1ccc2nc3cc(NCc4ccc(OC)cc4)ccc3c(N)c2c1	109
Cc1cc(C(=O)OCC(=O)NCc2ccco2)c(C)n1-c1ccc(F)cc1	80
Cc1ccc(-c2csc(Cc3nc(-c4ccc5c(c4)CCC(=O)N5)cs3)n2)cc1	-124*
COc1cc(C=O)ccc1OCc1ccc(Cl)nc1	-106*
Cc1cc(/C=C2\SC(=S)NC2=O)c(C)n1-c1ccccc1	-163*
O=C(CC(=O)Nc1ccccc1)Nc1ccccc1	-69*
COc1ccc(C(=O)c2ccc(N(C)C)cc2)c2ccccc12	74
CCc1cc2c(=O)c(-c3nc4ccccc4n3C)c(COCC(=O)O)oc2cc1O	-81*
CNC(=O)c1c(Br)cnn1-c1ccc(C)cc1	-158*
COc1cc(/C=N/NC(=S)Nc2cccc(C(=O)O)c2)ccc1O	70
Nc1ccc(C(=O)c2ccc3c(c2)OCCO3)cc1N	-166*
O=[N+]([O-])c1cccc(/C=N/Nc2nccnc2Cl)c1	-147*
CC(C)(C)OC(=O)N/N=C\C=C\c1ccc2c(c1)OCO2	-197*
C/C(=N\NC(=O)c1ccc(F)cc1)c1ccc(NC(=O)Cc2ccccc2)cc1	-75*
COc1ccc(C(=O)CSc2cc(C)[nH]c(=O)n2)cc1	-86*
Cc1ccc2nc(-c3cccnc3SCC(=O)N3c4ccccc4CC3C)[nH]c2c1 (stereo unspecified)	-80*
CC(=O)c1sc(NC(=O)c2ccc(C(C)(C)C)cc2)nc1C	-107*
Cn1cccc1C(=O)C(=O)Nc1cc(Cl)cc(Cl)c1	-155*
Cc1ccc(/C=C2\SC(=S)N(CCCC(=O)NC3CCCC3)C2=O)cc1	98
COc1ccc(/C=C/C(=O)c2cc3c(cc2N)OCO3)cc1	-183*
Cc1[nH]c2ccccc2c1C(=O)CSc1ccccc1	-86*
N#C/C(=C\c1ccc(Cl)cc1)c1nc(-c2ccco2)cs1	-66*
SMILES	aSyn UTR act
O=C1CCC(C(=O)N2CCCCO2)CN1CCc1ccccc1 (stereo unspecified)	-89*
CC(=O)Oc1ccc(C)cc1-n1nc2ccccc2n1	-212*
O=C(NCCc1ccccc1)c1c(F)cccc1F	-115*
O=C(NNc1nc(-c2ccc(Br)cc2)cs1)c1ccco1	-105*
O=C(CSc1nc2ccccc2n1S(=O)(=O)c1ccccc1)N1CCCCC1	-100*
NC(=S)N/N=C/c1ccc(C23CC4CC(CC(C4)C2)C3)cc1	-310*
COc1ccccc1C(=O)N/N=C/c1cnc2ccccc2n1	-102*
COc1ccc(OCc2cc(C(=O)N3C[C@H]4CC[C@H]3C4)no2)c(Cl)c1	-82*
Cc1ccc(NC(=O)c2cc(-c3ccccc3)nn2-c2ccccc2)cc1	-98*
N/C(=N\OC(=O)c1ccccc1[N+](=O)[O-])c1cccnc1	-97*
CC(C)Oc1cccc(C(=O)NC(=S)Nc2ccccc2)c1	-90*
COc1ccc(C(=O)CC(=O)c2ccccc2O)cc1	-218*
Cc1ccn(-c2cc(O)c(-n3ccc(C)n3)cc2O)n1	-85*
CCN(CC)C(=O)c1cc(-c2ccc3c(c2)OCO3)on1	-132*
CC(=O)Nc1nc(-c2ccc(Cl)cc2)ns1	-206*
COc1ccc2c(c1)CCc1c(C(=O)N3CCOCC3)noc1-2	-162*
O=c1[nH][nH]c(-c2ccccc2O)c1C(C[N+](=O)[O-])c1ccc(Cl)cc1Cl (stereo unspecified)	-83*
Cc1cc2c(cc1C)NC(CC(=O)NCc1ccccc1)C(=O)N2 (stereo unspecified)	-77*
O=C(c1cc2ccccc2oc1=O)N1CCOCC1	-124*
O=C(c1cc2ccccc2oc1=O)N(Cc1ccccc1)C1CCS(=O)(=O)C1 (stereo unspecified)	-88*
O=C(N/N=C/c1cccc(Cl)c1)c1c(O)c2c([nH]c1=O)CCCC2	-100*
CCc1ccccc1NC(=O)c1cc(-c2ccc(OC)cc2)on1	-77*
CCCCC(=O)Nc1ccc(C(=O)Nc2ccc(OC)cc2[N+](=O)[O-])cc1	61
CC(C)c1cc(C(C)C)c(S(=O)(=O)N2c3ccccc3[C@]3(Br)C[C@H]4C(=O)N[C@@H](Cc5ccccc5)C(=O)N4[C@H]23)c(C(C)C)c1	65
O=C(Nc1nnc(Cc2ccccc2)s1)c1ccco1	-95*
SMILES	aSyn UTR act
C/C(=C/c1oc2ccc(O)cc2c1[N+](=O)[O-])N(C)C	-96*
Oc1ccc(Br)cc1C=Nc1ccc2c3c(cccc13)CC2	-69*
CC(/C=N/NC(=O)Cc1cccn1C)=C\c1ccco1	-69*
CCOc1ccccc1OCC(=O)N/N=C(\C)Cc1ccc(OC)cc1	87
Cc1ccc(NC(=O)Nc2ccc(F)cc2)cc1Cl	-130*
Cc1ccc(Nc2ncc3c(n2)CC(C)(C)CC3=O)cc1	-88*
CC(C)(C)c1ccc(C(=O)Nc2ccc([N+](=O)[O-])cn2)cc1	-72*
